Bioassay records deposited in PubChem BioAssay by The Scripps Research Institute Molecular Screening Center.
Shown are actives, neighbours in structure and some others; about 1.1% of the full set was active somewhere.
MOR-DOR ag: OPRM1-OPRD1 heterodimerization agonism; actives 0.3% (n = 340,000); activation, % at 9.3 µM; P35372+P41143; cells, luminescence; in the data active = activation above about 18%;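 note: 0% = vehicle-treated cells and 100% = reference agonist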
Target sequence (P35372 whole entry, looked up): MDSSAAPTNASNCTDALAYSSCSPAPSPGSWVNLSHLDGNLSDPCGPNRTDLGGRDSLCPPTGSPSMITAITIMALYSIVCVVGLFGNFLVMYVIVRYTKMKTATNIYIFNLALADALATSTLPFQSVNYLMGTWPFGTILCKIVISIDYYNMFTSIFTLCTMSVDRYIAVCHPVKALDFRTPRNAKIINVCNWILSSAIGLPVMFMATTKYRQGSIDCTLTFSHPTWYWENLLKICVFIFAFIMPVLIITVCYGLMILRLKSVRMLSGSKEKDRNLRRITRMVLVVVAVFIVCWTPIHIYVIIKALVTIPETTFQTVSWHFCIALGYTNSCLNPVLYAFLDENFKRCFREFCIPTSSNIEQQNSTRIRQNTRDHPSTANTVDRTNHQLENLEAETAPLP
Target sequence (P41143 whole entry, looked up): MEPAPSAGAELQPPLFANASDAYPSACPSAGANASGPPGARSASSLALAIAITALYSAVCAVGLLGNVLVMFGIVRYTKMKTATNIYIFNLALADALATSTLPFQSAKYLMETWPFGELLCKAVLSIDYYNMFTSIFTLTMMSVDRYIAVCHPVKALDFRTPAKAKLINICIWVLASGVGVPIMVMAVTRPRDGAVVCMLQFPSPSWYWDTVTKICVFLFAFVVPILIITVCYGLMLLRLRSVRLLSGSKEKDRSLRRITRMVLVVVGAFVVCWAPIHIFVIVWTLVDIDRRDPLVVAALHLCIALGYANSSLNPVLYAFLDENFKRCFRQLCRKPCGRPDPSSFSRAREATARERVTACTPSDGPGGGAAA
HTR5A inv ag: inverse agonist of human HTR5A in OPRM1-OPRD1 counter-screen | P47898 | HTR5A cell line, luminescence, inverse agonism | inhibition, % at 9.3 µM | actives 0.083% (n = 340,000) | AID 504634; in the data active = inhibition mostly above about 23%, no sharp cut-off; inactive = mostly below about 18%;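 note: 0% = cells with DMSO and 100% = no-cell wells with DMSO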
HTR5A ag: counter-screen for OPRM1-OPRD1 agonists: human HTR5A agonism. P47898. HTR5A agonist assay, luminescence, cell-based. activation, % at 9.3 µM. actives 0.61% (n = 340,000); in the data active = activation mostly above about 9.5%, no sharp cut-off; inactive = mostly below about 7.6%;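 note: 0% = cells with vehicle only and 100% = reference agonist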
MOR-DOR inv ag: inverse agonists of human mu-delta opioid receptor heterodimerization; P35372+P41143; cell-based MOR-DOR heterodimer luminescence, inverse agonism; inhibition, % at 9.3 µM; actives 0.21% (n = 340,000); AID 504357; in the data active = inhibition above about 22%, passing the limit was not always enough;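 note: 0% = cells with DMSO and 100% = wells without cells with DMSO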
Starred values were filed as active, the others as inactive.

SMILES	MOR-DOR ag	HTR5A inv ag	HTR5A ag	MOR-DOR inv ag
CCc1ccc(N(CC(=O)NCc2ccc(F)cc2)C(=O)c2csnn2)cc1	-2	-23	9.4*	10
O=C(O)CCc1ccc(-c2ccccc2)n1Cc1ccco1	0	-7	9.7*	-1
Cc1cc(SCC(=O)N(C)c2c(N)n(Cc3ccccc3)c(=O)[nH]c2=O)nc2ccccc12	-2	22	0	9
O=C(COC(=O)CCN1C(=O)c2ccccc2C1=O)Nc1ccccc1[N+](=O)[O-]	-1	-38	11*	7
CC(=O)N1CCN(c2nnc(-c3ccc(C)cc3)c3ccccc23)CC1	-1	-2	1	6
CCCNS(=O)(=O)c1ccc(OCC(=O)Nc2ccc3c(c2)OCCO3)c(C)c1	2	3	9.6*	-11
Cc1ccc(NC(=O)Cn2nnc(C(=O)Nc3ccc(C)c(C)c3)c2N)cc1	-1	-14	4	4
COc1ccc(OC)c(S(=O)(=O)N2CCN(Cc3ccccc3)CC2)c1	-3	11	-3	13
CCCc1nnc(NC(=O)CCC(=O)N2CCCCC2CC)s1 (stereo not drawn)	-2	-15	9.9*	12
O=C(CN1C(=O)/C(=C/c2ccc(Cl)cc2)SC1=S)NC1C=CS(=O)(=O)C1 (stereo not drawn)	-2	-12	-4	11
CCn1c(O)c(/C=N/N=C/c2ccccc2)c2ccc(C3=NNC(=O)CC3)cc21	6	-28	13*	-26
O=c1n(-c2ccccc2)c(=O)n2n1CCC2	-2	10	10*	13
O=C(NC(C(=O)O)c1ccccc1)c1ccc(S(=O)(=O)N2CCOCC2)cc1 (stereo not drawn)	-1	-39	12*	7
O=C(CSc1ccc(Cl)cc1)NN=C1CCCCCC1	2	12	12*	-11
CC1CC(C)CN(CCCNC(=O)CN2C(=O)CSc3ccc(S(=O)(=O)N4CCOCC4)cc32)C1 (stereo not drawn)	-3	-33	12*	14
CC(C)(C)c1ccc(C(=O)c2c[nH]c(C(=O)NCCc3ccccn3)c2)cc1	-2	-26	9.4*	8
Cc1ccc(NNC(=O)C(O)(c2cccc(C(F)(F)F)c2)c2cccc(C(F)(F)F)c2)cc1	8	-16	6	-38
COc1cc(NC(=O)Cn2nc(C(F)(F)F)c(Br)c2C)cc([N+](=O)[O-])c1	10	-40	12*	-55
O=[N+]([O-])c1ccccc1/C=C/C=N/n1c(-c2ccccc2)n[nH]c1=S	3	-35	13*	-21
Cc1c(Cl)sn(-c2ccc(Cl)cc2)c1=O	36*	-54	19*	-208
Cn1cc(C(=O)c2ccc(Cl)cc2Cl)cc1C=O	-1	0	0	5
CCCn1c(=O)c2[nH]c(-c3ccc(S(=O)(=O)O)cc3)nc2n(CCC)c1=O	-1	-4	1	5
CN1CCN(C(=S)SCc2nc(N)nc(Nc3ccc(F)cc3)n2)CC1	0	-29	11*	3
CCS(=O)(=O)N1Cc2ccccc2CC1C(=O)Nc1cccc(OC)c1 (stereo not drawn)	-3	0	0	13
O=C(Nc1ccncc1)Nc1cccc(C(F)(F)F)c1	4	-53	10*	-12
SMILES	MOR-DOR ag	HTR5A inv ag	HTR5A ag	MOR-DOR inv ag
Cc1cc(C)n2nc(NCc3cccc(Br)c3)nc2n1	1	-36	12*	-3
COc1ccc(CNC(=O)Cc2cccs2)cc1	-1	-3	-2	6
COc1ccc(N2CC(O)(c3ccc(C)cc3)[N+]3=C2CCCC3)cc1 (stereo not drawn)	-3	-37	13*	12
O=C1c2ccccc2C(=O)c2c1ccc1c(=O)n(C3CCCCC3)[nH]c21	-1	-3	1	4
COc1ccc(S(=O)(=O)O/N=C2\CCSc3ccc(C)cc32)cc1	5	-7	-2	-21
Cc1[nH]ncc1N=Cc1ccc([N+](=O)[O-])cc1	0	-20	1	-3
CCOC(=O)N1CCN(C2=CC(=O)OC23CCCCC3)CC1	2	12	-2	-13
Cc1ccc(N=c2c([N+](=O)[O-])nn(-c3ccccc3)n2O)c(C)c1	7	-15	11*	-37
O=C(CN1C(=O)NC2(CCCC2)C1=O)N1CCN(S(=O)(=O)c2ccccc2[N+](=O)[O-])CC1	1	-7	9.5*	-6
CCN(CC)CCn1c(SCC(=O)Nc2ccc3c(c2)CCC3)nc2ccccc2c1=O	-1	12	12*	4
Cc1ccc(S(=O)(=O)N(C)Cc2ccc(C(=O)NN=C(CC(C)C)CC(C)C)cc2)cc1	12	-2	1	-70
O=C(NCc1nnc(SCC(=O)N2CCCCCC2)o1)c1ccco1	-1	-22	11*	6
